Source: PubChem BioAssay (EPA / NIEHS)
Activity calls are given as the source filed them. Rule for the calls: active = hit-call score of the fitted dose curve at least 0.9, where 1 is the maximum; inactive = score below 0.9.

Read-out: E-selectin (Homo sapiens) (UniProt P16581)
Assay: BSK_3C_Eselectin: BioMAP Diversity Plus: 3C Assay for Eselectin Biomarker Activity (AID 2283015);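 for outcome: cell surface E-selectin protein quantified by ELISA 24 h after dosing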
Settings: primary human endothelial cells (HUVEC); actives raise or lower the signal
How it was run: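 Human vascular endothelium from umbilical vein is exposed to test chemicals for 24 h. E-selectin levels are read by ELISA and compared with DMSO controls.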

E-selectin (Homo sapiens), sequence (P16581 whole entry, looked up): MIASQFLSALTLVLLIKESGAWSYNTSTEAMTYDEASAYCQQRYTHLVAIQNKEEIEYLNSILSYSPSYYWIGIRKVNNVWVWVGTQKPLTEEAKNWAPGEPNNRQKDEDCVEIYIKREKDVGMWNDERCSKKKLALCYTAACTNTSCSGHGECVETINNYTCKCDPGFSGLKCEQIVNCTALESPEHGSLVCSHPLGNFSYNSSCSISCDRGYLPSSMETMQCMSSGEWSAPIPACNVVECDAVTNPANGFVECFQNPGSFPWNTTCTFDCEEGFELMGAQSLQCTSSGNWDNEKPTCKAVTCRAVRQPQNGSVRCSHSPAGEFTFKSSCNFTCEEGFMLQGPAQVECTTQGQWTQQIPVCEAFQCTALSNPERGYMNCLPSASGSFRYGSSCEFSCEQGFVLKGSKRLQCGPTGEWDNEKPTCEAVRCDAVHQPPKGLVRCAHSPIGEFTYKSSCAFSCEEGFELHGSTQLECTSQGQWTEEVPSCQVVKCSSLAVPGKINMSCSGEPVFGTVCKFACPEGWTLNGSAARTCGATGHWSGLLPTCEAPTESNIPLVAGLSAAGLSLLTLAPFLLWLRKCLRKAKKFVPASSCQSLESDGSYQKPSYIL

AC50, active:
CC(C)(COC(=O)c1ccccc1)COC(=O)c1ccccc1 20 µM, c1ccc2sc(SN(C3CCCCC3)C3CCCCC3)nc2c1 1.78 µM, CN(CCOc1ccc(CC2SC(=O)NC2=O)cc1)c1ccccn1 (configuration not stated) 3.97 µM, Cc1ccc(O)c(C(C)(C)C)c1 25.5 µM, CC(C)c1ccc(C(C)C)cc1 36.1 µM, C#C[C@]1(O)CC[C@H]2[C@@H]3CCC4=Cc5oncc5C[C@]4(C)[C@H]3CC[C@@]21C 1.49 µM, CC1CCC(C(C)CS)CC1S (configuration not stated) 30.6 µM

outcome, inactive:
C[C@H]1C[C@@H]2[C@H]([C@@H](O)C[C@@]3(C)[C@H]2CC[C@]3(O)C(=O)CO)[C@@]2(C)C=CC(=O)C=C12, O=C(O)c1cn(-c2ccc(F)cc2)c2cc(N3CCNCC3)c(F)cc2c1=O, c1ccc2c(c1)c1cccc3ccc4cccc2c4c31, CC(=O)/C=C/C1=C(C)CCCC1(C)C, Cc1cc(C2(c3cc(C)c(O)cc3C)OS(=O)(=O)c3ccccc32)c(C)cc1O, O=C(O)c1ccc([N+](=O)[O-])cc1, CCCCCCCCCCCCCCCCCC(=O)OCC(CC)CCCC (configuration not stated), OC1OC[C@@H](O)[C@H](O)[C@H]1O (some centres not stated), CNC[C@H](O)c1cccc(O)c1

Read-out: Interleukin-1 alpha (IL1a), IL1A (gene 3552)
Assay: BSK_BE3C_IL1a: BioMAP Diversity Plus: BE3C Assay for Interleukin-1 alpha (IL1a) Biomarker Activity (AID 2283016)
Settings: primary human bronchial epithelial cells; actives raise or lower the signal
How it was run: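 ELISA read-out of IL-1a from human lung bronchial epithelial primary cells, 24 h post-dose. Gain or loss of signal fitted relative to DMSO negative control.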

outcome, inactive:
CC(C)(COC(=O)c1ccccc1)COC(=O)c1ccccc1, c1ccc2sc(SN(C3CCCCC3)C3CCCCC3)nc2c1, C[C@H]1C[C@@H]2[C@H]([C@@H](O)C[C@@]3(C)[C@H]2CC[C@]3(O)C(=O)CO)[C@@]2(C)C=CC(=O)C=C12, O=C(O)c1cn(-c2ccc(F)cc2)c2cc(N3CCNCC3)c(F)cc2c1=O, c1ccc2c(c1)c1cccc3ccc4cccc2c4c31, CC(=O)/C=C/C1=C(C)CCCC1(C)C, Cc1cc(C2(c3cc(C)c(O)cc3C)OS(=O)(=O)c3ccccc32)c(C)cc1O, O=C(O)c1ccc([N+](=O)[O-])cc1, CCCCCCCCCCCCCCCCCC(=O)OCC(CC)CCCC (configuration not stated), OC1OC[C@@H](O)[C@H](O)[C@H]1O (some centres not stated), CNC[C@H](O)c1cccc(O)c1

AC50, active:
CN(CCOc1ccc(CC2SC(=O)NC2=O)cc1)c1ccccn1 (configuration not stated) 3.97 µM, Cc1ccc(O)c(C(C)(C)C)c1 29.6 µM, CC(C)c1ccc(C(C)C)cc1 29.1 µM, C#C[C@]1(O)CC[C@H]2[C@@H]3CCC4=Cc5oncc5C[C@]4(C)[C@H]3CC[C@@]21C 33.4 µM, CC1CCC(C(C)CS)CC1S (configuration not stated) 20 µM
